beta cell repl = MIN6 beta-cell proliferation induction; proliferation, % at 10 µM; actives 0.29% (n = 330,000); MIN6 cells proliferation, ATPlite luminescence, 48 h; cells starved in 0.2% serum; 100% = growth in 10% serum;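 active means compounds whose signal lies at least 3.5 SD above the mean of all wells on their plate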;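 further: 0% = DMSO-treated cells in low-serum medium and 100% = 10% serum control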
APOBEC3G inh = blocks human APOBEC3G single-stranded DNA deamination. Q9HC16. recombinant A3G, ssDNA deamination FAM/TAMRA fluorescence. inhibition, % at 20 µM. actives 0.28% (n = 330,000). AID 493012;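 active means inhibition of at least 40% at 20 µM, with no more than 30% in the related APOBEC3A deaminase screen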;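 further: plate controls were DMSO wells with A3G for no effect and wells lacking A3G enzyme for full effect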
A3A deaminase = human APOBEC3A DNA deaminase inhibition; P31941; AID 493011; inhibition, % at 20 µM; actives 0.41% (n = 330,000); recombinant A3A, FAM/TAMRA ssDNA deamination fluorescence;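 active means at least 40% inhibition at 20 µM here, with at most 30% in a related deaminase screen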;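 further: plate controls were A3A with DMSO for no effect and wells lacking A3A enzyme for full effect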
NRP1-CendR mod = modulators of CendR peptide binding to human neuropilin-1; inhibition, % at 25 µM; FAM-RPARPAR peptide binding to NRP-1, fluorescence polarization; actives 0.85% (n = 360,000); O14786;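 active means inhibition or corrected inhibition above about 18%, plus a signal ratio from 0.5 to 1.5, limit read from the data, passing the limit was not always enough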
VLA-4 inh = inhibition in a human VLA-4 binding assay; P13612; VLA-4 expressing cells, ligand binding flow cytometry; inhibition, % (about 7 µM as worked out from the volumes in the protocol); actives 0.2% (n = 330,000); in the data active means inhibition above about 50%
The depositor's hits bear a star; nt = no result given. Most compounds without a hit are left out; they make up all but 1.8% or so of the library.

SMILES	beta cell repl	APOBEC3G inh	A3A deaminase	NRP1-CendR mod	VLA-4 inh
Cc1cc(C(=O)CSc2nc(N)cc(=O)[nH]2)c(C)n1CC1CCCO1 (centres undefined)	-1	6	4	21*	8
Oc1ccc(-c2nccc(-c3ccc(Cl)cc3Cl)n2)cc1	-3	-7	-2	40*	0
COc1cc(OC)c(OC)cc1CNC(=O)c1cc(=O)[nH]c2ccccc12	1	-1	21	-5	3
CC1(C(=O)Nc2ccc3c(c2)OCCO3)CCN1C(=O)C1(c2ccc(Cl)cc2)CC1 (centres undefined)	nt	nt	nt	-1	nt
CNC(=O)c1nn(-c2ccc(Cl)cc2)ccc1=O	-3	2	4	5	0
CCOC(=O)[C@H]1[C@H]2COc3ccc(OC)cc3[C@@H]2N2C(=O)CN(Cc3ccco3)C(=O)[C@@]12C	4	-3	-1	22*	6
O=[N+]([O-])c1ccc(NN=Cc2ccc3c(c2)OCO3)nc1	nt	nt	nt	-15	nt
CC(=O)NC(c1ccc(F)c(F)c1)c1nc(-c2cccc(F)c2)cs1 (centres undefined)	nt	nt	nt	7	nt
O=C(Cc1ccccc1)NCC(=O)N1CCCC1	13	-2	-1	-12	2
Cc1ccc(F)c([C@H]2[C@@H]3C=CCC[C@@]3(C)C(=O)N2Cc2ccccc2)c1	-8	-2	0	28*	2
O=C(COC(=O)CCNS(=O)(=O)c1ccc(Cl)cc1)NCc1ccco1	-2	0	-1	19*	3
Cc1[nH]c2ccccc2c(=O)c1CN1CCCCCC1	-3	-9	0	-1	-15
CCCCC(=O)N(C)c1c(CC)nc2c(OCc3ccccc3C)cccn12	nt	nt	nt	22*	nt
CC(Sc1ccccc1)C(=O)NNC(=O)c1ccncc1 (centres undefined)	5	-6	-3	12	-3
COc1ccc(Nc2nc(C)nc3c2oc2ccccc23)c(OC)c1	0	0	1	0	-1
O=[N+]([O-])c1cc(-c2csc(NCCc3nc4cc(Cl)c(Cl)cc4n3CCCO)n2)ccc1Cl	-8	-4	-3	31*	-13
COc1cccc(NC(=O)CN(C)C(=O)CN2C(=O)NC(C)(c3ccc(C)cc3)C2=O)c1 (centres undefined)	-3	-9	1	19*	4
Cc1ccc(CN2CCN(/N=C/c3ccccc3)CC2)cc1	0	6	2	2	-9
O=C(/C=C/c1cccs1)NC(=S)NNC(=O)Cc1cccs1	-3	2	-20	29*	20
CCOc1cnc(-c2c(-c3c(Cl)cccc3Cl)noc2C)o1	-3	-3	-1	27*	22
CC1=C(c2ccccc2)SC2=NCCN21	2	-7	-3	2	2
CC(C)c1ccc(N)c(S(=O)(=O)O)c1	-2	-5	2	7	11
Cc1ccc(C(=O)C(C)Sc2nnc(N)s2)cc1 (centres undefined)	-2	-3	1	-1	2
Cc1nn(-c2ccccc2)c(C)c1C(=O)OCC(=O)N1c2ccccc2NC(=O)C1(C)C	3	-1	9	30*	-11
CSCC[C@@H](C(=O)NCc1cccs1)N1Cc2ccccc2C1=O	-1	-7	-6	21*	9
SMILES	beta cell repl	APOBEC3G inh	A3A deaminase	NRP1-CendR mod	VLA-4 inh
O=C(Nc1nnc(SCc2ccccc2)s1)C1=COCCO1	-5	-8	-4	24*	7
Cc1cc(S(=O)(=O)Nc2ccc3cn[nH]c3c2)c(C)cc1Cl	-3	18	4	-15	1
CCOC(=O)N1CCN(C(=O)c2ccc(CNS(=O)(=O)c3ccc(NC(C)=O)cc3)cc2)CC1	-3	1	0	23*	-8
O=C(CSc1cc(Cl)ccc1Cl)Nc1ccc(N2CCOCC2)cc1	-4	-7	0	5	16
O=C(O)c1cc(NC(=O)c2ccco2)cc(NC(=O)c2ccco2)c1	-3	-5	4	-18	-11
COC(C[C@@H]1O[C@H]1C(=O)COCc1ccccc1)OC	0	-2	0	28*	nt
COc1ccc(OC)c2sc(N(CCCN(C)C)C(=O)c3ccc(S(=O)(=O)N4CCc5ccccc5C4)cc3)nc12	-7	-7	0	nt	53*
CCOC(=O)c1c(CC(C)C)csc1NC=O	6	-6	-4	30*	11
O=C(O)Cc1sc(Nc2ccc(F)cc2)nc1-c1cccs1	-4	8	-3	-86	-320
COc1cccc(-c2nc(CS(=O)(=O)CC(=O)NCc3ccc(Cl)cc3)c(C)o2)c1	-2	-4	-2	20*	11
CC(C)COC(=O)C(N)C(C(=O)OCC(C)C)c1ccccc1 (centres undefined)	4	-2	-10	30*	1
CCOc1ccc(C2CC(c3ccc(CC)cc3)n3nc(N)nc3N2)cc1 (centres undefined)	3	-8	-1	44*	-8
C=CCNC(=O)C1CC2Cn3c(nc4cc5ccccc5cc43)C2N1C (centres undefined)	0	-4	1	19*	-2
NS(=O)(=O)c1cccnc1Nc1cccc(Cl)c1Cl	-3	-6	-5	24*	7
Cc1csc(NC(=O)Nc2ccc(Cl)cc2)n1	-3	-5	-4	26*	-6
Cc1cc(C)n(-c2nnc(NCc3ccc(Cl)cc3)nn2)n1	-4	-3	-1	30*	-6
CN(C)/C=C1\NC(=S)N(c2ccccc2)C1=O	-3	-8	-5	25*	3
CCc1c(C)sc(NC(=O)c2ccoc2C)c1C(N)=O	-8	60*	0	-4	16
COc1cccc(C(NC(C)=O)c2nc(-c3ccc4ccccc4c3)cs2)c1 (centres undefined)	nt	nt	nt	-8	nt
CCc1c(C)nc(SCC(=O)N2CCN(c3ccccc3OC)CC2)[nH]c1=O	0	-1	-1	-1	16
COc1ccc(C(C)NC(=O)C2C(=O)NC3(C)CC2c2ccccc2O3)cc1 (centres undefined)	-3	-2	0	-10	15
C#CCOCCOCCOCCNc1nc(N2CCN(C(=O)CCCCCCCCCCNC(=O)[C@H](CO)n3cc(CCCCCN)nn3)CC2)nc(N2CCN(C(=O)CCCCCCCCCCNC(=O)[C@H](CCCN=C(N)N)n3cc(C[C@@H](C)CC)nn3)CC2)n1	-5	1	-24	nt	5
CC1(C(=O)NS(=O)(=O)c2cccc(Cl)c2)CCN1C(=O)c1ccccc1 (centres undefined)	nt	nt	nt	10	nt
CSc1ccccc1C(=O)N1CCN(c2cccc(Cl)c2)CC1	-1	-2	0	45*	-1
O=C(CSc1nnc(CNC(=O)C23CC4CC(CC(C4)C2)C3)n1-c1ccccc1)Nc1ccc(F)cc1	0	-8	-2	27*	15

From PubChem
